Consider eight compounds from ChEMBL document CHEMBL3988442, “University of Dundee, Small-Polar-MMV Screening Library” (2021).

Holding throughout (parameters): scale not given: direction of the effect not stated beside the values
Test [1] deals with Protein translocase subunit SecA (Escherichia coli (strain K12)) (UniProt P10408). The test is described as follows: Assay to Identify E. coli SecA ATPase Inhibitors. Particulars: 30 µM. Format: functional.
The target of test [2] is T1, Ubiquitin-activating enzyme e1, putative (Leishmania donovani (strain BPK282A1)) (UniProt E9BSI1).
T1 sequence (whole entry): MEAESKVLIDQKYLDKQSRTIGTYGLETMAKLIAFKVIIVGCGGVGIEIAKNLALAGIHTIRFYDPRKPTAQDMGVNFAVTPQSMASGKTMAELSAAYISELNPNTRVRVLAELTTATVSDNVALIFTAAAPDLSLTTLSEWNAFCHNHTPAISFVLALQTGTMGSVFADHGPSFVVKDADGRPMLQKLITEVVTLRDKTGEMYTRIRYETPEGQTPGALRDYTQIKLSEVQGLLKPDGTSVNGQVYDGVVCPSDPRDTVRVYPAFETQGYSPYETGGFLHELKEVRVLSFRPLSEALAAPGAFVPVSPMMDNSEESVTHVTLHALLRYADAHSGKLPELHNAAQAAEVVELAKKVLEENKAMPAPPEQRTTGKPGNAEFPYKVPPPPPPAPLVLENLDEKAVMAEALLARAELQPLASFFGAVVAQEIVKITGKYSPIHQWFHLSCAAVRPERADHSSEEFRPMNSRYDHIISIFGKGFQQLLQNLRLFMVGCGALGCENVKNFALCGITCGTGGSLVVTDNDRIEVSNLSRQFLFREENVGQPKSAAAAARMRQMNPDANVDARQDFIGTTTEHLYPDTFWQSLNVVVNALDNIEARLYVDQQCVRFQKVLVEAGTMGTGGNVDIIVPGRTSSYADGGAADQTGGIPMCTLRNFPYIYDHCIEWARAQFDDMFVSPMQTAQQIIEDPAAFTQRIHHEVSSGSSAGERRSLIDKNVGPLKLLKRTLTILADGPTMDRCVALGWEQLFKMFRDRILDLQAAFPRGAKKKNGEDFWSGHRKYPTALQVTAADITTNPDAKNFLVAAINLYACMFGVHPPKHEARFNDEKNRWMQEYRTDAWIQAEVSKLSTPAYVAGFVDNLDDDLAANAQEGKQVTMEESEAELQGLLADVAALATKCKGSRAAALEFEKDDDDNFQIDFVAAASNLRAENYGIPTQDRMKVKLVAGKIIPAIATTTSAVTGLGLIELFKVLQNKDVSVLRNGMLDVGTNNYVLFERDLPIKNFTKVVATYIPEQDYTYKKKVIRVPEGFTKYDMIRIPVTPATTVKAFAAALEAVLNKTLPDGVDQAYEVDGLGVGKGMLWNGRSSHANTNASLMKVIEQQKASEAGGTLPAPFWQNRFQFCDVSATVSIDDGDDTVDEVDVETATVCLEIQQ
The test is described as follows: Leishmania donovani Ubiquitin Activating Enzyme (LdE1). Particulars: 30 µM. Format: functional.

Test [3] concerns the target AMP-activated protein kinase, AMPK (Homo sapiens) (UniProt P54646+O43741+P54619+Q9UGJ0+Q9Y478+Q13131+Q9UGI9). The test is described as follows: AMP-dependent Kinase enzyme assay. An in vitro enzyme assay that detects ADP turnover that is directly proportional to AMPK activity. This uses naive AMPK that is activated during the assay with MK-8722. The test is classed as functional. Particulars: 30 µM.

For test [4], the target named is Sialic acid-binding Ig-like lectin 9 (Homo sapiens) (UniProt Q9Y336). The test is described as follows: Hs-Siglec9 ALPHAscreen SOP 20170721. Particulars: 10 µM. For orientation: In Alpha technology, singlet oxygen from a donor bead excites a nearby acceptor bead.
Sialic acid-binding Ig-like lectin 9 (Homo sapiens), sequence (Q9Y336 whole entry): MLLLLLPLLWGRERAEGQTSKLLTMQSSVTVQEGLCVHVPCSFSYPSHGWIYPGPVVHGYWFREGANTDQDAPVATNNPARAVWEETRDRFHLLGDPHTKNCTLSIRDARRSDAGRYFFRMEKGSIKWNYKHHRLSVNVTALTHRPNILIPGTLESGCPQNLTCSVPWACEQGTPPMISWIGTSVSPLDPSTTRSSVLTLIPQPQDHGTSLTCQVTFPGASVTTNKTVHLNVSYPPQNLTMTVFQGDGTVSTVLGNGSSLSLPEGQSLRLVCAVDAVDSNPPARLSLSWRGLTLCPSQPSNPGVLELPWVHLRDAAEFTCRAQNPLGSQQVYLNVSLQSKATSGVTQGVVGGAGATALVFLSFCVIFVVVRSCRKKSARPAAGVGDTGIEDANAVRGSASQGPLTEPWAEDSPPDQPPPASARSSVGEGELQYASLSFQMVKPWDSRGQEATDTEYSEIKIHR
The next test relates to Trypanosoma cruzi. Put plainly: Trypanosoma cruzi phosphomannomutase and mannose-1-phosphate guanylyltransferase assay. The test is classed as functional. Particulars: 10 µM.
Test [5] deals with T2, Arginase-2, mitochondrial (Homo sapiens) (UniProt P78540).
T2 sequence (whole entry): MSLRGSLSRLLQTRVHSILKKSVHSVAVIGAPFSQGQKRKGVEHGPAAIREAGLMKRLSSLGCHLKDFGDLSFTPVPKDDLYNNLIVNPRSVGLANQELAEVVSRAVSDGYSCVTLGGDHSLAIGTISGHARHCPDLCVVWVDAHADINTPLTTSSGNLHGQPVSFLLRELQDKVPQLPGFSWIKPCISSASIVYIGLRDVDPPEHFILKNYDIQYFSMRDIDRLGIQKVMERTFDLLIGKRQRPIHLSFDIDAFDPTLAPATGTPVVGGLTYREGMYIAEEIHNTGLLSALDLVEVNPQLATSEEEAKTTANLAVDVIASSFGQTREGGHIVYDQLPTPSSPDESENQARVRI
Put plainly: in vitro enzyme assay to detect the production of urea directly proportional to the activity of Arginase II. Also: in the data most compounds retested in dose-response had high values. Format: functional. Particulars: 33.3 µM.

The target of test [6] is T3, Proteasome subunit beta (Trypanosoma cruzi) (UniProt O96673).
T3 sequence (whole entry): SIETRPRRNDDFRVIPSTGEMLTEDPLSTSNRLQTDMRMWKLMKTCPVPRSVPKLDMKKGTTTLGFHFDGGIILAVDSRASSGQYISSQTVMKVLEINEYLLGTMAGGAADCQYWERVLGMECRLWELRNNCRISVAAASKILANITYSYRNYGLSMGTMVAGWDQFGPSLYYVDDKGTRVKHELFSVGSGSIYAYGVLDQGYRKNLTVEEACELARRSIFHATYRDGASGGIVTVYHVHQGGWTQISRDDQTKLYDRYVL
The test is described as follows: Trypanosoma cruzi proteasome chymotrypsin-like activity (TcProtChymo) assay. Also: in the data most compounds retested in dose-response had high values. The test is classed as functional. Particulars: 9.37 µM.

The species entered for another test is Homo sapiens. The test is described as follows: To identify inhibition of the IFN signalling (Jak-Stat) pathway via expression of an eGFP reporter gene under the control of an IFN-stimulated response element (ISRE) containing MxA promoter. The test is classed as functional. Particulars: 30 µM. A general note: In a reporter assay the amount or activity of a reporter protein is the signal.

Test [7] addresses T4, Tyrosyl-tRNA synthetase, putative (Trypanosoma cruzi (strain CL Brener)) (UniProt Q4DSP6).
T4 sequence (whole entry): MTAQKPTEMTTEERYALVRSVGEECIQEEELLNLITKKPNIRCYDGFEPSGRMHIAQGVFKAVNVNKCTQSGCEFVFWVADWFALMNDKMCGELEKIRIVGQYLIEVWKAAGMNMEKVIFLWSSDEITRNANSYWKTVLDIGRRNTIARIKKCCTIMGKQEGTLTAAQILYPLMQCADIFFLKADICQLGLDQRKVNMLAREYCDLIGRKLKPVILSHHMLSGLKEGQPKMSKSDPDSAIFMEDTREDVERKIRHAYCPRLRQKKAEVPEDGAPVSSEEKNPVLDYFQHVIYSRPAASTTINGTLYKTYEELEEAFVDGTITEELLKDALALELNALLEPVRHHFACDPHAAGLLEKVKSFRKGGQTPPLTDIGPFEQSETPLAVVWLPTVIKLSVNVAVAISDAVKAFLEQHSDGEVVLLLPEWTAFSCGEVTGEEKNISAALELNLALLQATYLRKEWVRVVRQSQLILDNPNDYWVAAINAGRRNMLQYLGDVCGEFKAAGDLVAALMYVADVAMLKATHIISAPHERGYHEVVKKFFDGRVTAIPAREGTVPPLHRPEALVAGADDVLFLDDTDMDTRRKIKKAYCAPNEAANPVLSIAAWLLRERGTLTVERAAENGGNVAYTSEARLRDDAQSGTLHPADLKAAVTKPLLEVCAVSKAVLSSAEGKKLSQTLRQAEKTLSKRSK
Put plainly: Trypanosoma cruzi tyrosyl tRNA synthetase (TcYRS) _High Tyrosine SOP. Also: in the data most compounds retested in dose-response had high values. The test is classed as functional. Particulars: 30 µM.

For test [8], the target named is T4, Tyrosyl-tRNA synthetase, putative (Trypanosoma cruzi (strain CL Brener)). The test is described as follows: Trypanosoma cruzi tyrosyl tRNA synthetase (TcYRS) SOP. Format: functional. Particulars: 30 µM.
The target of test [9] is Chromo domain-containing protein 1 (Saccharomyces cerevisiae (strain ATCC 204508 / S288c) (Baker's yeast)) (UniProt P32657). The test is described as follows: ScCHD-1 Enzyme Inhibition Assay. Also: in the data most compounds retested in dose-response had high values. Format: functional. Particulars: 30 µM.
Chromo domain-containing protein 1 (Saccharomyces cerevisiae (strain ATCC 204508 / S288c) (Baker's yeast)), sequence (P32657 whole entry, the tested form may be a part): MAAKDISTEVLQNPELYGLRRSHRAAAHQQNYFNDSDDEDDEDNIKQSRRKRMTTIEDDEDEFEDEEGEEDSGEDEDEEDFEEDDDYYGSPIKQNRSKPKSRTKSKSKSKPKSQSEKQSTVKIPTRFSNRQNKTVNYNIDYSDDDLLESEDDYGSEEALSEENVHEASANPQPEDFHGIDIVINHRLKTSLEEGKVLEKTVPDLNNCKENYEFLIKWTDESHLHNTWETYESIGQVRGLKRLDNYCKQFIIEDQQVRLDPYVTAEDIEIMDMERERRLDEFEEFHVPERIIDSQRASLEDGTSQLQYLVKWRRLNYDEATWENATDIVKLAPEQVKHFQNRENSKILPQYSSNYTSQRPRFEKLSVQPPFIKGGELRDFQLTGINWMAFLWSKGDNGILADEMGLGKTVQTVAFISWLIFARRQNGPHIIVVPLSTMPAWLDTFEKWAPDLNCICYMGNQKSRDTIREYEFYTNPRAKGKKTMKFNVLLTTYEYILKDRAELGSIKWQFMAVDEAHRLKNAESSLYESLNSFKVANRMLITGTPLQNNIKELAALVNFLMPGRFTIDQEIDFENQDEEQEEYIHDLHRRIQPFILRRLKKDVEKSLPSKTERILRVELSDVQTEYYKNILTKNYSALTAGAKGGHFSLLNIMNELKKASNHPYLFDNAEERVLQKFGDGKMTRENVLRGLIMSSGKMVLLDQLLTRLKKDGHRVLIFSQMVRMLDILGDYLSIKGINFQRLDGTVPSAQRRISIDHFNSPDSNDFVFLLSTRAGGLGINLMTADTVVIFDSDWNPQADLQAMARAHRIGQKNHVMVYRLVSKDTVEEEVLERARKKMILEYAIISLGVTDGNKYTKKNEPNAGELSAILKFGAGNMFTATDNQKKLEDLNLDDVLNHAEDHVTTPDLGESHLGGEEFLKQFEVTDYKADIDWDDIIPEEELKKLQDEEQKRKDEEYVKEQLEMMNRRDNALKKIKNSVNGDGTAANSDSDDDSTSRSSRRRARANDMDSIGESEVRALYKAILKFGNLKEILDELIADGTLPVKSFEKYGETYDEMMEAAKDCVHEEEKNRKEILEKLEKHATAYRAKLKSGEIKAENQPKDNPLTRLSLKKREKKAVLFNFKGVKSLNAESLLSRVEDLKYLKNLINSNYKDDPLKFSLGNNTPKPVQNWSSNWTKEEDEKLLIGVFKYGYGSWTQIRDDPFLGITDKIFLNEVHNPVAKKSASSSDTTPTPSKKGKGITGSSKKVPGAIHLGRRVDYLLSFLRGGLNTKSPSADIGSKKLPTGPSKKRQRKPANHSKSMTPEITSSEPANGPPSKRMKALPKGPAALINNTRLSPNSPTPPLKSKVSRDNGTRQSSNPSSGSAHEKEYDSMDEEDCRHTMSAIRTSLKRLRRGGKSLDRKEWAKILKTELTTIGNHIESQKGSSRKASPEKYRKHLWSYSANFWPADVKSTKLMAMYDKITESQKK

For some of these results: Results with a measured potency or affinity are listed apart.

Protein translocase subunit SecA (Escherichia coli (strain K12)), sequence (P10408 whole entry): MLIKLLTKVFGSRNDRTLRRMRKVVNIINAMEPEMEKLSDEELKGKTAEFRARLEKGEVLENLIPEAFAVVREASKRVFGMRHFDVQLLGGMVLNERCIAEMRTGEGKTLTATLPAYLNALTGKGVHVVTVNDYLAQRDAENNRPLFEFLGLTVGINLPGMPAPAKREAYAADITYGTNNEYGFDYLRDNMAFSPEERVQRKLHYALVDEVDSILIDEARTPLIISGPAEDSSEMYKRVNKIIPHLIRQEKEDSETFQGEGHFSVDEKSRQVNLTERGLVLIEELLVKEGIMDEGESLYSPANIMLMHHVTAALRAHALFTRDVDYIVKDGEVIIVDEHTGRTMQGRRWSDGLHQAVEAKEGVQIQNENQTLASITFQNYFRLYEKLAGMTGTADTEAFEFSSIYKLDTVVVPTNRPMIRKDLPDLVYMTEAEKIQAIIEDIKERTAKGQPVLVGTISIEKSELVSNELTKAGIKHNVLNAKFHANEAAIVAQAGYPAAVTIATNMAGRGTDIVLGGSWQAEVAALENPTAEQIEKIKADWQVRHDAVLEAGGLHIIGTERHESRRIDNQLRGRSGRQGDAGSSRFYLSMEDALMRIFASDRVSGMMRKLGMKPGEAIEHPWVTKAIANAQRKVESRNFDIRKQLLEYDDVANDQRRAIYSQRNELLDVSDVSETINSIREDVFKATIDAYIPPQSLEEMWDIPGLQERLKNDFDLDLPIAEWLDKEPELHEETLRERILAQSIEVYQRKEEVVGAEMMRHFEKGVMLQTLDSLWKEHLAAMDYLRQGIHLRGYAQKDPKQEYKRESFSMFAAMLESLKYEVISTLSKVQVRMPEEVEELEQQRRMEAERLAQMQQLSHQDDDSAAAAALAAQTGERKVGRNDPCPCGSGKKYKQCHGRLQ

On to `N#Cc1ccc(CNC(=O)NC2CCN(CC(F)F)CC2)cc1`, for which the Percent Effect in test [1] was -5.31%; in [2], 2.7%; in [3], 0.0143%; in test [4], 20.2%; with Trypanosoma cruzi it was 10.8%; in test [5], -2.23%. For the same compound, the Percent Effect was 12.3% in test [6]; 8.62% in the test filed under Homo sapiens; 4.3% in [7]; 16.1% in [8]; -4.65% in test [9].
Consider `CC1CCCN(Cc2c(C3CCOCC3)[nH]c3ncccc23)C1` (stereo not drawn), for which the Percent Effect in test [1] was -2.15%; in test [2], 25.7%; in [3] it was 4.08%; in [4] it was -6.47%; in the test on Trypanosoma cruzi it was 0.198%; in test [5], -6.26%. In addition, the Percent Effect in [6] is 14.3%; in the test listed under Homo sapiens it was 11%; in test [7] it was 2.15%; in test [8], 11.7%; in test [9], -12%.
In the case of `CCOc1cc(CN(C)CCOC)ccc1OC(F)F`, the Percent Effect in test [1] is -7.96%; in test [2] it was -2.6%; in test [3], 2.19%; in test [4], -0.762%; with Trypanosoma cruzi it was -9.34%; in test [5], 1.38%. Moreover, the Percent Effect in test [6] is 10.3%; in the test listed under Homo sapiens, -3.34%; in test [7] it was 0%; in [8], -1.24%; in [9], 0.485%.
With `CCc1nnsc1C(=O)N1CCOC(c2nc(C)n[nH]2)C1` (stereo not drawn), the Percent Effect in test [1] is -5.12%; in [2], 8.86%; in test [3], -2.61%; in test [4] it was -4.1%; with Trypanosoma cruzi, 0.718%; in test [5], -0.215%. In addition, the Percent Effect is 8.23% in [6]; -0.829% in the test listed under Homo sapiens; 5.21% in test [7]; 17.7% in [8]; -30.2% in test [9].
In the case of `Cc1cnc(N2CCn3cc(CNC(=O)CC4CC4)nc3C2)nc1`, the Percent Effect in test [1] was -3.53%; in test [2], -2.67%; in test [3], 7.96%; in test [4], -5.68%; in the test with Trypanosoma cruzi, -2.76%; in test [5], 2.1%. For the same compound, the Percent Effect is -6.78% in test [6]; 10.1% in the test listed under Homo sapiens; -8.51% in test [7]; -16.7% in test [8]; -5.33% in [9].
`CC(C)c1noc(CCCC(=O)N2CCN(Cc3ccncc3)CC2)n1`: the Percent Effect in test [1] was -2.42%; in test [2], 22.8%; in test [3], -9.61%; in test [4], -9.55%; in the test on Trypanosoma cruzi, 3.87%; in [5] it was -6.84%. The Percent Effect in test [6] was 12.2%; in the test filed under Homo sapiens, 11.6%; in test [7] it was 5.42%; in test [8] it was 21.5%; in test [9] it was -6.65%.
As for `O=C1NCCCCC1Sc1nnc(-c2cccnc2)n1C1CC1` (stereo not drawn), the Percent Effect in test [1] is -2.96%; in test [2], 2.74%; in test [3], 5.81%; in test [4] it was 0.732%; in the test on Trypanosoma cruzi it was -2.55%; in test [5] it was 0%. In addition, the Percent Effect was 9.23% in [6]; -4.55% in the test filed under Homo sapiens; 7.53% in test [7]; 12.5% in test [8]; -6.68% in [9].
Regarding `Cc1cc(CN2CCN(C(c3ccccc3)c3ccccc3)CC2)no1`, the Percent Effect in [1] is -4.43%; in [2] it was 12.7%; in test [3] it was -1.9%; in [4], 14.9%; in the test with Trypanosoma cruzi, -2.55%; in [5], 1.14%. Moreover, the Percent Effect in [6] is 2.87%; in the test filed under Homo sapiens it was 15.5%; in test [7] it was 8.37%; in test [8], 11.4%; in test [9] it was -8.11%.
